Screening data: PubChem BioAssay, Broad Institute
Shown is part of a subset that was picked to be rich in hits.
miR122 inh – activators of miR-122 sensor in Huh7 cells; Huh7 psiCHECK-miR122 Renilla luciferase sensor, 48 h; activation, % at 12.5 µM; hit rate 0.14% among 340,000; AID 623901;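 active means mean activation of 30% or more, with every replicate also reaching 30%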;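 further: 0% = median of neutral control wells and 100% = median of positive control wells; higher luciferase signal means stronger suppression of miR-122 activity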
The depositor's hits bear a star.

SMILES	miR122 inh
CO[C@@H]1CN(C)C(=O)c2ccc(NS(=O)(=O)c3ccc(C)cc3)cc2OC[C@H](C)N(C)C[C@@H]1C	0.6
CCCNC(=O)N1C[C@@H](C)[C@@H](OC)CN(C)C(=O)c2cc(NS(=O)(=O)CC)ccc2OC[C@H]1C	-2.1
COc1ccccc1-c1ccc2c(c1)O[C@@H](CN(C)S(=O)(=O)c1ccc(C)cc1)[C@H](C)CN([C@@H](C)CO)S2(=O)=O	3.4
C[C@@H]1CN([C@@H](C)CO)C(=O)c2cc(C#CCc3ccccc3)cnc2O[C@@H]1CN(C)C(=O)C1CCCCC1	-1.4
CCc1nnc(SCC(=O)Nc2ccc(N3CCOCC3)cc2)o1	31.6*
C[C@@H]1CN([C@H](C)CO)C(=O)c2cc(-c3cccc(F)c3)cnc2O[C@H]1CN(C)Cc1cncnc1	-4.6
CNC[C@H]1Oc2cc(-c3ccccc3OC)ccc2S(=O)(=O)N([C@H](C)CO)C[C@@H]1C	-0.8
CC(C)C(=O)Nc1ccc2c(c1)C(=O)N(C)[C@@H]1CC[C@@H](CC(=O)N[C@H](C)c3ccccc3)O[C@@H]1CO2	70.0*
COc1cccc(NC(=O)N(C)C[C@@H]2Oc3cc(-c4cccc(C(=O)N(C)C)c4)ccc3S(=O)(=O)N([C@@H](C)CO)C[C@H]2C)c1	-0.8
CO[C@H]1CN(C)C(=O)c2ccc(NC(=O)NC(C)C)cc2OC[C@@H](C)NC[C@H]1C	-13.2
COc1ccccc1-c1cnc2c(c1)C(=O)N([C@@H](C)CO)C[C@H](C)[C@@H](CN(C)CC1CCCC1)O2	6.2
C[C@H]1CN([C@@H](C)CO)S(=O)(=O)c2ccc(-c3ccc(C(=O)N(C)C)cc3)cc2O[C@H]1CN(C)C(=O)C1CCC1	43.1*
C[C@@H]1CN([C@@H](C)CO)C(=O)c2cc(-c3cccnc3)cnc2O[C@@H]1CN(C)S(C)(=O)=O	-8.8
C[C@@H]1CN([C@@H](C)CO)C(=O)c2cc(C#CC(C)(C)O)cnc2O[C@H]1CN(C)C(=O)C1CC1	2.2
C[C@@H]1CN([C@@H](C)CO)C(=O)c2cc(-c3cccc(F)c3)cnc2O[C@H]1CN(C)CC1CCCC1	9.6
CN1C(=O)c2cc(NC(=O)Cc3cccs3)ccc2OC[C@@H]2O[C@H](CC(=O)NCC3CCCCC3)CC[C@@H]21	-154.4
C[C@H](CO)N1C[C@H](C)[C@@H](CN(C)C(=O)Nc2ccc3c(c2)OCO3)Oc2cc(C#Cc3ccccc3)ccc2S1(=O)=O	-17.1
CCCN(C)C[C@H]1Oc2cc(-c3ccc(OC)cc3)ccc2S(=O)(=O)N([C@H](C)CO)C[C@H]1C	-76.7
COc1cccc(CNC(=O)C[C@@H]2CC[C@H]3[C@H](COc4ccc(NS(=O)(=O)c5ccccc5F)cc4C(=O)N3C)O2)c1	36.7*
C[C@H]1CN([C@@H](C)CO)C(=O)c2cc(/C=C/c3ccccc3)cnc2O[C@@H]1CN(C)C(=O)C1CCC1	4.7
C[C@H](CO)N1C[C@H](C)[C@@H](CN(C)Cc2ccncc2)Oc2ncc(C#Cc3cccnc3)cc2C1=O	4.1
COc1ccc(NC(=O)Nc2ccc3c(c2)OC[C@@H](C)NC[C@H](C)[C@@H](OC)CN(C)C3=O)cc1	-0.6
C[C@H](CO)N1C[C@H](C)[C@H](CN(C)C(=O)C2CCC2)Oc2cc(-c3ccc(C(=O)N(C)C)cc3)ccc2S1(=O)=O	54.7*
C[C@@H]1CN([C@@H](C)CO)C(=O)c2cc(NC(=O)CCC(F)(F)F)ccc2O[C@@H]1CN(C)C(=O)Nc1ccc2c(c1)OCO2	-91.7
CCCNC(=O)N(C)C[C@H]1Oc2ncc(C#CC(C)C)cc2C(=O)N([C@H](C)CO)C[C@@H]1C	7.4
SMILES	miR122 inh
COC1=CC(=O)C=C(OC)C1=O	57.3*
CCOc1ccc(NS(=O)(=O)c2cc(NC(=O)C3CC3)ccc2C)cc1Br	-140.2
Cc1ccc(S(=O)(=O)N(C)C[C@@H]2Oc3cc(-c4cccc(F)c4)ccc3S(=O)(=O)N([C@H](C)CO)C[C@@H]2C)cc1	2.6
COCC(=O)N(C)C[C@H]1Oc2cc(-c3ccccc3)ccc2S(=O)(=O)N([C@H](C)CO)C[C@@H]1C	-6.4
COCC#Cc1cnc2c(c1)C(=O)N([C@@H](C)CO)C[C@H](C)[C@H](CN(C)C(=O)Nc1c(C)noc1C)O2	-4.7
Cc1ccc(S(=O)(=O)N(C)C[C@@H]2Oc3cc(C#CC4CCCC4)ccc3S(=O)(=O)N([C@H](C)CO)C[C@H]2C)cc1	-3.1
CCN(Cc1ccccc1)C(=O)c1[nH]c2ccc(OC)cc2c1C	-125.2
COc1ccc(S(=O)(=O)N(C)C[C@@H]2Oc3cc(-c4ccccc4OC)ccc3S(=O)(=O)N([C@H](C)CO)C[C@H]2C)cc1	-0.2
C[C@@H]1CN([C@H](C)CO)C(=O)c2cc(-c3ccccc3F)cnc2O[C@H]1CN(C)C(=O)C1CCCCC1	13.2
O=C(Nc1ccccc1)c1cc([N+](=O)[O-])ccc1NC1CCCCC1	-122.8
C[C@H](CO)N1C[C@H](C)[C@H](CN(C)C)Oc2cc(-c3ccc(C(=O)N(C)C)cc3)ccc2S1(=O)=O	1.5
C/C=C/c1ccc2c(c1)O[C@H](CN(C)C(=O)CC1CC1)[C@H](C)CN([C@H](C)CO)S2(=O)=O	1.1
C[C@H]1CN([C@@H](C)CO)C(=O)c2cc(-c3cccc(C#N)c3)cnc2O[C@H]1CN(C)Cc1ccccc1	6.4
CCCNC(=O)Nc1ccc2c(c1)OC[C@H](C)NC[C@H](C)[C@H](OC)CN(C)C2=O	-4.5
C[C@@H]1CN([C@@H](C)CO)S(=O)(=O)c2ccc(C#C[C@@H](C)O)cc2O[C@@H]1CN(C)Cc1cncnc1	9.3
CCC(=O)Nc1ccc2c(c1)C(=O)N(C)C[C@H](OC)[C@@H](C)CN(Cc1ccccc1OC)[C@@H](C)CO2	-4.4
O=C(Nc1ccc(Cn2cccn2)cc1)c1ccc(COc2ccccc2Br)cc1	31.5*
C[C@H]1CN([C@@H](C)CO)C(=O)c2cc(C#CC3(O)CCCC3)cnc2O[C@@H]1CN(C)C(=O)C1CCCCC1	1.5
C[C@H]1CN([C@@H](C)CO)C(=O)c2cc(C#CC3(O)CCCC3)cnc2O[C@H]1CN(C)Cc1cncnc1	-4.2
Cc1ccccc1-c1ccc2c(c1)O[C@@H](CN(C)C(=O)Nc1ccccc1)[C@@H](C)CN([C@H](C)CO)S2(=O)=O	4.7
CO[C@H]1CN(C)C(=O)c2cc(NC(=O)C3CCOCC3)ccc2OC[C@@H](C)N(C)C[C@@H]1C	-3.5
CO[C@@H]1CN(C)C(=O)c2cc(NC(=O)C3CCOCC3)ccc2OC[C@@H](C)N(C)C[C@H]1C	-0.8
Cc1ccc(-c2cnc3c(c2)C(=O)N([C@H](C)CO)C[C@@H](C)[C@@H](CN(C)C(=O)Cc2cccnc2)O3)cc1	1.2
C/C=C/c1cnc2c(c1)C(=O)N([C@@H](C)CO)C[C@H](C)[C@@H](CN(C)C(=O)c1cccnc1)O2	-20.1
O=C(Nc1ncc(Cc2cccc(C(F)(F)F)c2)s1)c1ccc(-c2cccc([N+](=O)[O-])c2)o1	31.7*
C[C@@H]1CN([C@@H](C)CO)S(=O)(=O)c2ccc(C#C[C@@H](C)O)cc2O[C@H]1CN(C)Cc1ccc(-c2ccccc2)cc1	41.2*
COc1cccc(C(=O)Nc2ccc3c(c2)C(=O)N(C)[C@@H]2CC[C@@H](CC(=O)NCc4ccc(F)cc4)O[C@@H]2CO3)c1	36.7*
C[C@H]1CN([C@@H](C)CO)C(=O)c2cc(C#CCC3CCCC3)cnc2O[C@@H]1CN(C)CC1CCOCC1	-9.3
Cc1noc(C)c1NC(=O)N(C)C[C@@H]1Oc2ncc(C#Cc3cccc(F)c3)cc2C(=O)N([C@H](C)CO)C[C@@H]1C	10.9
